Activity calls are given as the source filed them.
Key:
Albumin (Bos taurus) = Albumin (Bos taurus) (UniProt P02769); assay: compounds binding labelled BSA control protein – biochemical, small-molecule microarray, Alexa647 label, 635/667 nm fluorescence, artefact control for SMM control protein annotation, profiling panel (AID 1118); details: BSA-A647 binding, fluorescence 635 nm, higher = more signal;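 also: score merges 667 nm emission intensity and signal-to-noise per printed compound spot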
[1] = probe aXIP binding to arrayed compounds – biochemical, NeuroSMM set, 635/667 nm fluorescence, primary screen (AID 1119); details: small-molecule microarray, higher = more signal, called active from +8 up or from −8 down;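 also: probe is the protein aXip251-270 applied at 1 µg/mL to compound-printed slides; binding of probe to printed compounds measured as 667 nm fluorescence plus signal to noise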
[2] = probe aNOTCH3 binding on compound microarray – biochemical, small-molecule microarray, 635/667 nm fluorescence, primary screen (AID 1120); details: higher = more signal;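 also: probe is a biotin-tagged antibody raised against NOTCH3 rather than NOTCH3 protein; score merges spot fluorescence near 667 nm with spot signal to noise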
[3] = probe aNOTCH2 binding on compound microarray – biochemical, small-molecule microarray, 635/667 nm fluorescence, primary screen (AID 1121); details: higher = more signal;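 also: score merges feature fluorescence read at 667 nm with its signal to noise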
[4] = molecular target: Carbonic anhydrase 2 (Homo sapiens) (UniProt P00918); assay: compounds binding carbonic anhydrase 2 – biochemical, small-molecule microarray, Alexa647-labelled CAII, profiling panel (AID 1122); details: CAII-A647 binding fluorescence, higher = more signal
[5] = COS7 lysate on small-molecule microarray, probe aHis, 635 nm (AID 1123); details: COS7 cell lysate, fluorescence, higher = more signal;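 also: z-score combines 667nm fluorescence intensity with signal-to-noise per printed compound spot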
[6] = probe aLAP1 signal on lysate-treated microarray – cell lysate, small-molecule microarray, COS7 lysate, primary screen (AID 1124); details: probe aLAP1, fluorescence, higher = more signal;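 also: lysate comes from COS7 cells expressing LAP1 and is applied at 0.3 µg/mL; score merges spot fluorescence near 667 nm with signal-to-noise over triplicate slides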
Sam68 (KHDRBS1) = assay: compounds binding KHDRBS1 protein – biochemical, small-molecule microarray, 635 nm fluorescence, primary screen (AID 1125); details: higher = more signal;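 also: score merges 667 nm channel intensity with signal to noise over triplicate slides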
[7] = tested on: Chordin-like protein 2 (CHRDL2); assay: compounds binding chordin-like 2 – biochemical, small-molecule microarray, 635 nm fluorescence, primary screen (AID 1126); details: fluorescence 635 nm, higher = more signal;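 also: printed compound slides probed with Chrdl2 protein at 4 µg/mL for 1 h at 4 C; score merges 667 nm emission intensity with signal to noise over three replicate slides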
[8] = molecular target: Concanavalin-A (Canavalia ensiformis) (UniProt P02866); assay: compounds binding concanavalin A lectin – biochemical, small-molecule microarray, Alexa647 label, 635 nm, artefact control for SMM control protein annotation, primary screen (AID 1127); details: ConA-A647 binding fluorescence, higher = more signal;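 also: z combines 667 nm emission intensity with signal-to-noise across three replicate slides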
Chain of Concanavalin-A (Canavalia ensiformis) (P02866 whole entry, looked up): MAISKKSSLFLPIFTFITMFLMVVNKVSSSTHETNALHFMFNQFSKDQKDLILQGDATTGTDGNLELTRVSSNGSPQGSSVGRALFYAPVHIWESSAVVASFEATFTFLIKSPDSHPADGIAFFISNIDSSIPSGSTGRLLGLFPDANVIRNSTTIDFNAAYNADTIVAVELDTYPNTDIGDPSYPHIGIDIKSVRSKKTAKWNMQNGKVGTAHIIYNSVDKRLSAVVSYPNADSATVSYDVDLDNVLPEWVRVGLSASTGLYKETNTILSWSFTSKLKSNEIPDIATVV

Chain of Albumin (Bos taurus) (P02769 whole entry, looked up): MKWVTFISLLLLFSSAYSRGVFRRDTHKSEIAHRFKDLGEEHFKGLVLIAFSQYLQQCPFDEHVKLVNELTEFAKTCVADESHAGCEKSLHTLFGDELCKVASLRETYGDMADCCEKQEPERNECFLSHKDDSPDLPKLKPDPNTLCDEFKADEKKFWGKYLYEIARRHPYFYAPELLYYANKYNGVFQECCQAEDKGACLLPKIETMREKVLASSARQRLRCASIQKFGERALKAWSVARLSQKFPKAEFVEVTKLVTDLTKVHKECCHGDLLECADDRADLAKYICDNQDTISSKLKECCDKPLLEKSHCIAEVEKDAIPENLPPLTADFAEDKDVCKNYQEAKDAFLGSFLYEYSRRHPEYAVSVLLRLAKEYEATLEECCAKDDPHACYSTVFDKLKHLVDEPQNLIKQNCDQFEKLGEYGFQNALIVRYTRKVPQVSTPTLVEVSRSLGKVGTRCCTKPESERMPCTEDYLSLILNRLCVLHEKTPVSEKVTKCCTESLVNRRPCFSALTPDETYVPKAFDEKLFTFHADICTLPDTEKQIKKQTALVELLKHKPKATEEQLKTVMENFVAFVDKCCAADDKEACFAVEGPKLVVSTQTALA

Structure (SMILES) | composite z-score (Albumin (Bos taurus)) | composite Z-score [1] | composite z-score [2] | composite z-score [3] | composite z-score [4] | composite z-score [5] | composite z-score [6] | composite z-score (Sam68 (KHDRBS1)) | composite z-score [7] | composite z-score [8]
O=[N+]([O-])c1ccc(C[n+]2ccc(-c3ccc(CO)cc3)cc2)o1 | 0.904 | 0.289 (inactive) | -0.0043 | -0.0485 | 0.885 | 1.13 | 1.2 | 0.649 | 0.768 | 0.648
O=C1O[C@H](c2ccccc2)[C@H](c2ccccc2)N2[C@H]1[C@@H](C(=O)N1CCN(c3ncccn3)CC1)[C@]1(C(=O)Nc3ccc(C#CCCO)cc31)[C@H]2c1ccc(OCCO)cc1 | 0.612 | 1.38 (inactive) | 0.255 | -0.0633 | 0.296 | 1.96 | 0.924 | 1.3 | 0.944 | 1.11
O=C1CSC(c2cccc([N+](=O)[O-])c2)N1c1ccccc1 (stereo not given) | 0.0623 | 0.0045 (inactive) | -0.0647 | -0.172 | 0.153 | 0.523 | 0.537 | 0.557 | 0.286 | 0.612
C[N+](C)(C)CCCCCCNC(=O)[C@@H]1C[C@@H]2C(=O)NCC(=O)N2[C@@H]1c1cccc(OCCO)c1 | -0.205 | 0.605 (inactive) | -0.0338 | -0.14 | 0.656 | 1.1 | -0.426 | 0.73 | 1.31 | 1.15
COCCCNC(=O)[C@@]1(C)c2ccccc2C(=O)N(c2ccc(C)cn2)[C@H]1c1ccc(CO)cc1 | 0.537 | -0.333 (inactive) | -0.463 | -0.135 | 0.789 | -0.317 | 0.406 | -0.225 | -0.889 | -0.731
C=C(/C(=C/C[C@@H](OC(C)=O)c1ccccc1OCCO)c1cnc2ccccc2c1)C(C)C | 0.23 | 1.17 (inactive) | -0.0784 | -0.0859 | 0.571 | 0.503 | -0.0618 | 0.778 | 0.474 | 0.871
CN1C(=O)C2C=CC(C(O)C3CCCCC3)N(N(c3ccccc3)c3ccccc3)C2C1=O (stereo not given) | -0.0103 | 0.54 (inactive) | 0.367 | 0.232 | 0.72 | 2.56 | 1.21 | -0.864 | -1.04 | -1.27
COCCOC(=O)N1C(=O)[C@@]2(c3ccccc31)[C@H](c1ccc(OCCO)cc1)N1[C@H](c3ccccc3)[C@H](c3ccccc3)OC(=O)[C@H]1[C@@H]2C(=O)NC[C@H](O)c1ccccc1 | 0.128 | 0.774 (inactive) | 0.327 | -0.084 | 0.505 | 1.91 | 0.123 | 1.29 | 0.508 | 1.02
NC(=O)NCC#Cc1ccc2c(c1)[C@]1(C(=O)N2)[C@H](c2ccc(OCCO)cc2)N2[C@H](c3ccccc3)[C@H](c3ccccc3)OC(=O)[C@H]2[C@@H]1C(=O)N1CCN(c2ncccn2)CC1 | -0.17 | -0.991 (inactive) | 0.108 | 0.0101 | 0.257 | 0.815 | 0.332 | 0.776 | 0.903 | 0.698
CC(C)(C)OC(=O)CC[C@@]1(C(=O)N2CCCCC2)N=C(c2ccc(OCCCO)cc2)O[C@@H]1c1ccccc1CN=[N+]=[N-] | 1.03 | 0.18 (inactive) | 0.359 | 0.13 | 0.597 | 2.99 | 0.639 | 1.29 | -0.813 | 1.18
[N-]=[N+]=NCc1ccccc1[C@H]1OC(c2ccc(OCCCO)cc2)=N[C@@]1(Cc1ccccc1N=[N+]=[N-])C(=O)NCCN1CCOCC1 | 0.701 | -0.514 (inactive) | 0.416 | 0.105 | 0.751 | 2.32 | -0.0777 | 1.29 | 0.263 | 1.14
COc1ccc([Si](C)(C)[C@@H]2[C@@H](CCO)O[C@]3(C(=O)N(Cc4cccc(N5C(=O)COc6ccccc65)c4)c4ccccc43)[C@H]2C)cc1 | 0.663 | 0.215 (inactive) | -0.126 | -0.0576 | 0.163 | 1.35 | 0.0386 | 0.19 | -0.117 | 1.03
COc1cc2c(cc1OC)CN(C(=O)[C@@H]1[C@H]3C(=O)O[C@H](c4ccccc4)[C@H](c4ccccc4)N3[C@H](c3ccc(O)cc3)[C@@]13C(=O)Nc1ccc(C#CCNC(N)=O)cc13)CC2 | 0.0738 | 0.507 (inactive) | 0.114 | -0.182 | -0.0348 | 0.276 | 1.06 | 0.425 | 0.498 | 0.826
COCCCNC(=O)[C@@H]1c2ccccc2C(=O)N(Cc2cc(F)cc(C(F)(F)F)c2)[C@H]1c1ccc(CO)cc1 | -0.146 | 0.147 (inactive) | -0.388 | -0.0826 | 0.761 | -0.838 | -0.438 | -1.24 | -1.24 | -0.265
COCC1=C([C@H](O)CCc2ccccc2)[C@H](CO)[C@@H]2C(=O)N(C)C(=O)[C@@H]2C1 | 0.218 | -0.222 (inactive) | 0.0893 | -0.0502 | 0.426 | -0.0175 | 0.0165 | 0.322 | 0.758 | -0.0605
COC(=O)[C@@]1(Cc2ccc(F)cc2)[C@H]2c3cc(C(=O)N(C)C)n(CCSCCO)c3C[C@H]2CN1C(=O)c1ccccc1 | 1.04 | 0.116 (inactive) | 0.0179 | -0.0568 | 0.726 | 2.15 | 0.96 | 0.584 | 0.191 | -0.103

From PubChem BioAssay
